# From PubChem
# Shown are actives, neighbours in structure and some others; about 18% of the full set was active somewhere.
# TDP1 cell CPT = qHTS for Inhibitors of human tyrosyl-DNA phosphodiesterase 1 (TDP1): qHTS in cells in presence of CPT; chicken DT40 Tdp1-/-;hTDP1 cells + 20 nM CPT, ATP luminescence, 48 h; Potency, µM (top dose mostly 46.2 µM), usual class: inhibitors; hit rate 12% among 420,000; AID 686979, 2013; also: nearly all actives have a fitted effect of over 55% in size
#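 Cell growth measured by CellTiter-Glo luminescence after a minimum 48 h, 37 C compound exposure with 20 nM CPT in Tdp1-knockout DT40 cells stably expressing hTDP1, seeded 400/well; qHTS titration format.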
# CtBP-E1A inh = qHTS Assay for Inhibitors of the CtBP/E1A Interaction; CtBP / adenovirus E1A interaction (AlphaScreen); AlphaScreen GST-E1A/His-CtBP binding, 1536-well; hits give low values; activity change, % (test concentration not listed); hit rate 0.49% among 340,000; AID 651724, 2012; in the data active = activity change below about -65%; inconclusive = mostly about -30% to -63%
#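 Steps: dispense buffer (Tris pH 8.0, NaCl 300 mM, TCEP 1 mM, BSA, Tween 20); add 5X protein mix (GST-E1A, His-CtBP, 125 nM each); pin 23 nL compound; 2 h at 37 °C, dark; add 5X beads (50 ug/mL); 1 h; read.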
# IL-1B inflam inh = qHTS for Inhibitors of Inflammasome Signaling: IL-1-beta AlphaLISA Primary Screen | AID 743279, 2014 | activity change, % at 57.5 µM | hit rate 4.7% among 360,000 | THP-1 LPS/ATP IL-1B secretion, AlphaLISA, 16 h; hits give low values; in the data active = activity change below about -50%; inconclusive = mostly about -30% to -49%
#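 THP-1 cells pretreated 1 hr with compounds (up to 57.5 uM final), then stimulated with LPS (250 ng/mL final) plus ATP (1.25 mM final); secreted IL-1B measured by AlphaLISA after 16 hr, decreased signal indicating inhibition.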
# TDP1 cell noCPT = qHTS for Inhibitors of human tyrosyl-DNA phosphodiesterase 1 (TDP1): qHTS in cells in absence of CPT; DT40 Tdp1-/- hTDP1 cells, no CPT, ATP luminescence, 48 h; Potency, µM (top dose mostly 46.2 µM), usual class: inhibitors; hit rate 15% among 420,000; AID 686978, 2013; also: nearly all actives have a fitted effect of over 55% in size
#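 A cellular qHTS used chicken DT40 cells lacking endogenous Tdp1 but carrying stably transfected human TDP1. Compounds were applied without camptothecin, and cell growth kinetics were judged by ATP-dependent luminescence after ≥48 hr.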
# Six1-Eya2 inh = qHTS Assay for Inhibitors of the Six1/Eya2 Interaction. Homeobox protein SIX1 (Homo sapiens) + Protein phosphatase EYA2 (Homo sapiens), …. AlphaScreen GST-Six1/His-Eya2 binding, biochemical; hits give low values. activity change, % (test concentration not listed). hit rate 0.56% among 360,000; in the data active = activity change below about -65%; inconclusive = mostly about -30% to -63%
# Target sequence (O00167 whole entry, looked up): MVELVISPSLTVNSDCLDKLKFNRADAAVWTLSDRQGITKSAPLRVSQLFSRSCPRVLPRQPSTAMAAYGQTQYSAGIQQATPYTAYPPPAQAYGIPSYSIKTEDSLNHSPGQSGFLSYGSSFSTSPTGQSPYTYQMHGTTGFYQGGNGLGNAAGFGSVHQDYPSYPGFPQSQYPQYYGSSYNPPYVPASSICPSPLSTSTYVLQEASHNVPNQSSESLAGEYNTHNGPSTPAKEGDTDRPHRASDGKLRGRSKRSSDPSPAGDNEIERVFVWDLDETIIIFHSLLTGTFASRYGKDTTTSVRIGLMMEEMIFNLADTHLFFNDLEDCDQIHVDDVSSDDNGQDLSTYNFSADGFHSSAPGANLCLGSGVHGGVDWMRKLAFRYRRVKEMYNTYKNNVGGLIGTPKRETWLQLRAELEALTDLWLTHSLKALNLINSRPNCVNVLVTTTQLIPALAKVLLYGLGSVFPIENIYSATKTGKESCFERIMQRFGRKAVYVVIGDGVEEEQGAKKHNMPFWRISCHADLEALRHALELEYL
# Target sequence (Q15475 whole entry, looked up): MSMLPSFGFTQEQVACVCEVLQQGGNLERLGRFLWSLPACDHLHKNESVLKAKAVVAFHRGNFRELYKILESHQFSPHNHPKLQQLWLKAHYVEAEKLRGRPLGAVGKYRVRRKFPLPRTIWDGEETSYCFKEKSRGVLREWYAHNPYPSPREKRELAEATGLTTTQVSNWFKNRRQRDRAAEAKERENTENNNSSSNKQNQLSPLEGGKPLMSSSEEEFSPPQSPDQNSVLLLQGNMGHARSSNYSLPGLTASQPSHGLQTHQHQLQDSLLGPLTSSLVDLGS
#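 AlphaScreen luminescence read after one hour at 37 °C in darkness. Pin-transferred compounds met GST-Six1 and His-Eya2 protein (5X stock 250 nM/500 nM) plus glutathione donor and Ni-chelate acceptor beads (5X, 50 ug/mL).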
# TDP1 inh = qHTS Assay for Inhibitors of Tyrosyl-DNA Phosphodiesterase (TDP1); recombinant TDP1, AlphaScreen DNA substrate cleavage; AID 485290, 2010; hit rate 0.28% among 350,000; Potency, µM (top dose mostly 130 µM), usual class: inhibitors; also: nearly all actives have a fitted effect of over 40% in size
#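 Steps: enzyme plus compound, 15 min RT; add biotin/phosphotyrosine-FITC oligonucleotide (15 nM final), react 5 min; add donor/acceptor beads (10 ug/ml final), 10 min; read AlphaScreen. Tdp1 at 1 nM final.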
# Numbers stand for hits; 0 = inactive; ? = inconclusive; - = no result shown; ! = a repeat was not active; [ ] = remark or other dose. Unless noted, calls follow the shape of the dose curve; as a rule, active = well fitted curve in the direction sought with a large enough effect; inconclusive = small, poorly fitted or top-dose-only effect, or another doubt; inactive = no such curve, though single readings can be large; an effect the other way counts as inactive or inconclusive.
SMILES,TDP1 cell CPT,CtBP-E1A inh,IL-1B inflam inh,TDP1 cell noCPT,Six1-Eya2 inh,TDP1 inh
COCCn1c(SCC(=O)Nc2cc(C)cc(C)c2)nc2ccccc2c1=O,?,-,0,?,0,-
O=C(CSc1nccc(=O)[nH]1)c1ccccc1Br,0,-68,0,0,-70,0
CC1(C)CC(=O)c2cc(-c3nc(-c4ccc(Cl)cc4)cs3)c(=O)n(-c3ccc(F)cc3)c2C1,?,-,-,?,-,0
O=S(=O)(c1ccc(-c2cnc(C3CC3)o2)cc1)N1CCN(c2ccccc2F)CC1,?,-,-,0,-,0
N=c1n(CCCOc2ccc(Br)cc2)c2ccccc2n1CC(N)=O,18µM,0,0,16µM,0,0
CC(C)C[C@H]1CNC(=O)C(=O)N1C[C@@H]1CCCN1C[C@H](Cc1ccccc1)N1C[C@H](CC(C)C)N(CCc2ccccc2)C(=O)C1=O,?,0,?,?,0,-
CC1CCN(C(=O)Cn2c(-c3cccs3)cc3cc(Cl)ccc32)CC1,16.4µM,-,-,?,-,0
Cc1ccccc1OCC(=O)NCC(=O)N/N=C/C=C/c1ccccc1,-,-,-,-,-,0
CCCCCCCC(=O)C(C)C(=O)N(C)[C@H](Cc1ccc(OC)cc1)C(=O)N(C)[C@H](C(N)=O)C(C)C (some centres not stated),?,0,0,23.1µM,0,0
CC1=N/C(=C/c2ccco2)C(=O)O1,0,0,0,0,0,5.6µM
CSc1ccccc1-c1ccc2nccn2c1,?,0,?,?,0,-
CN(CC1CCN(CCc2cccc(C(F)(F)F)c2)CC1)C(=O)c1ccccc1,?,0,0,0,0,-
Cc1ccc(NCC(=O)N/N=C\C(Br)=C\c2ccccc2)cc1,3.26µM,0,-97.9,5.8µM,0,0
Cc1c([N+](=O)[O-])c(C(=O)NC2CCCC2)nn1C,0,0,0,0,0,0
CCN(CC)S(=O)(=O)c1ccc(-c2nnc(SCC(=O)c3ccc(OC)cc3)o2)cc1,0,0,0,0,0,0
O=c1c(-c2ccc(F)cc2)nc2cnc(N3CCNCC3)nc2n1-c1ccccc1,14.6µM,-,-,?,-,-
CNC(=O)Nc1ccccc1F,0,0,0,0,0,0
O=C1NC(=O)C(c2ccccc2)(c2ccccc2)N1S(=O)(=O)c1ccccc1,0,0,0,0,0,-
COc1ccc(-c2csc(Nc3ccc(S(=O)(=O)Nc4cc(OC)nc(OC)n4)cc3)n2)cc1,0,0,-75,0,0,0
COc1ccc(CNC(=O)Cc2c(C(=O)O)[nH]c3ccccc23)c(OC)c1,0,0,0,0,0,-
COc1ccc2cc(/C=N/NC(=O)c3ccc(CN(c4ccc(C)c(C)c4)S(C)(=O)=O)cc3)c(Cl)nc2c1,0,0,0,?,0,0
CCOc1ccccc1C(=O)NC(C)c1ccc2c(c1)OCO2 (configuration not stated),18.4µM,0,0,?,0,0
CCC1Oc2ccc(C)cc2N(CC(=O)N2CCN(c3ccccc3OC)CC2)C1=O (configuration not stated),?,-,-,16.4µM,-,0
N#Cc1c(N)oc(-c2ccccc2)c1-c1ccccc1,0,0,0,0,0,0
O=c1[nH]c(CN(CCc2ccccc2)S(=O)(=O)c2ccc(Cl)cc2)nc2ccccc12,0,0,0,?,0,0
SMILES,TDP1 cell CPT,CtBP-E1A inh,IL-1B inflam inh,TDP1 cell noCPT,Six1-Eya2 inh,TDP1 inh
CC(=O)NCc1ccc(C(=O)CCl)cc1,4.1µM,0,-102,?,0,0
OCC1(CCOc2ccccc2)CCN(Cc2ccc(OC(F)F)cc2)CC1,0,0,-91,?,0,0
CCOC(=O)Cc1csc(SCC(=O)c2c(N)n(CC(C)C)c(=O)n(C)c2=O)n1,9.2µM,0,0,10µM,0,0
Cc1ccc(OCc2ccc(C(=O)NCC3CCCO3)cc2)cc1C (configuration not stated),?,-,0,?,0,0
CCCCN(CC)Cc1ccc(CNC(=S)Nc2cccc(F)c2)o1,?,0,0,23µM,0,0
CC(=O)Nc1ccc(Nc2nc(Nc3ccc(Cl)cc3)nc(N3CCOCC3)n2)cc1,1.3µM,-,-,0.79µM,-,0
O=C(NCc1ccc(F)cc1)C1CCCN(c2nc3ccsc3c(=O)s2)C1 (configuration not stated),0,-,0,0,0,0
CC(=O)Nc1ccc(NC(=O)Cn2c(=O)ccc3cc(S(=O)(=O)N4CCC(C)CC4)ccc32)cc1,0,-,-,?,-,0
COc1ccc(COC(=O)C2=C(C)NC(=O)NC2c2cccc(OC)c2OC)cc1 (configuration not stated),0,0,0,0,0,-
O=C1CN(c2cc(Cl)cc(Cl)c2)C(=O)CN1/N=C/c1cccnc1,0,0,-,0,0,0
COc1cc(C(=O)Nc2cccc3cccnc23)cc(OC)c1OC,?,0,0,26µM,0,0
CCCCOc1ccc(CNC(=O)Cn2ncn3c(cc4cc(F)ccc43)c2=O)cc1,0,-,-,0,-,0
O=C(C=Cc1ccco1)N1CCOCC1,0,0,0,0,0,-
COCCn1c(SCC(=O)Nc2ccc(NC(C)=O)cc2)nc2ccccc2c1=O,0,0,0,?,0,-
Cc1c(-c2ccc(Cl)cc2)c(=O)oc2c(CN3CCN(C)CC3)c(O)ccc12,?,-,-,23.1µM,-,0
COc1ccccc1C(=O)C1CCCN(C(=O)CCC(=O)c2ccccc2)C1 (configuration not stated),10.3µM,0,0,29.1µM,0,0
Cc1ccc(C(C(=O)NCC2CCCO2)N(C(=O)c2snc(C(N)=O)c2N)c2ccccc2)o1 (configuration not stated),0,0,0,?,0,0
CCc1ccc(Cn2nnc(C(=O)NCc3ccccc3OC)c2N)cc1,0,0,0,0,0,0
Cc1cccc(NC(=S)N=Nc2c(O)n(C)c3ccc(S(=O)(=O)N4CCOCC4)cc23)c1,3.66µM,0,0,3.26µM,0,0
COC(=O)C(Cc1ccc(O)cc1)NC(=O)NC12CC3CC(CC(C3)C1)C2 (configuration not stated),0,0,-62.8,?,0,0
CCCCC(=O)N=c1sc2c(OC)ccc(OC)c2n1C,?,0,0,?,0,0
COc1cc2nc(CN3CCC(C(O)(c4ccccc4)c4ccccc4)CC3)[nH]c(=O)c2cc1OC,?,0,0,18µM,0,0
O=C(Oc1cccc2cccnc12)c1ccc(N2C(=O)C3C4CCC(C4)C3C2=O)cc1 (configuration not stated),0.52µM,?,-95,1µM,-89,0
S=C(NCc1ccccn1)Nc1ccccc1Cl,?,0,0,?,0,0
